Reference: PubChem BioAssay AID720631 (The Scripps Research Institute Molecular Screening Center, 2013)
The other results are listed elsewhere or left out. Values without a mark were called inactive.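 The calls were made as follows: active = inhibition above the mean of compounds lying within the control limits plus 3 SD (cut at about 16% in these data); inactive = the rest.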

Biological target: Fibrinogen beta chain (Homo sapiens) (UniProt P02675)
Experiment: inhibitors of Tn6 peptide binding to fibrin DD(E), confirmation, biochemical, fluorescence polarization, human fibrin, Tn6 probe (AID 720631);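 also: 0% = plate median of compound wells and 100% = inhibitor peptide control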
Conditions: FP displacement of TRITC-Tn6 peptide from DD(E); at 8.3 µM; hits give high values

Fibrinogen beta chain (Homo sapiens), sequence (P02675 whole entry, looked up): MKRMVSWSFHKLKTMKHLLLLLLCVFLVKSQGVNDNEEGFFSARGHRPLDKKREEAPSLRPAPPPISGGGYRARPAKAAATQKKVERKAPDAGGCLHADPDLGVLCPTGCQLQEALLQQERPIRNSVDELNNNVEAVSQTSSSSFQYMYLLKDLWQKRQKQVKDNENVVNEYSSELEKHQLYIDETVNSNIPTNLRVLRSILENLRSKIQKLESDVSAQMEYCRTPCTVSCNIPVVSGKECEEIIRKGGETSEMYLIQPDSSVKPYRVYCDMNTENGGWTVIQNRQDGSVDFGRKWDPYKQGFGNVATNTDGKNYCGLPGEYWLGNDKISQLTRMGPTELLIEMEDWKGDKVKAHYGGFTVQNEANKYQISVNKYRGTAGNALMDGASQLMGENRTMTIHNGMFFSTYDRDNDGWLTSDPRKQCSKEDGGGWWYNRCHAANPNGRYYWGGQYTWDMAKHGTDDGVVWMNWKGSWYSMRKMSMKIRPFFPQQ

Row | SMILES | inhibition
1 | COc1ccc2c(c1O)-c1cccc3c1[C@@H](C2)N(C)CC3 | -8.1%
2 | Cc1cc(N2CCNC[C@@H]2C)ccc1N1CC[C@H](O)C1 | 2.65%
